Reference: PubChem BioAssay
The source made the active and inactive calls.

Legend:
[1] = tested on: PRMT1 (protein arginine N-methyltransferase 1); test: PRMT1 binders on small-molecule microarrays, primary screen, biochemical, small-molecule microarray, 635 nm fluorescence (AID 1088); conditions: small-molecule microarray binding, higher = more signal;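 also: binding of Prmt1 protein to compounds spotted on small-molecule microarray slides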
[2] = yeast growth modulation, basal conditions, primary screen, YJM789 clinical isolate, OD600, 24 h (AID 1089);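 also: growth of clinical yeast isolate S. cerevisiae YJM 789 seeded 1000 cells per well; test concentration not given here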; conditions: S. cerevisiae YJM789 growth, higher = more signal, called active from +8 up or from −8 down
[3] = fission yeast growth modulation, primary screen, strain 972, OD600, 24 h, no modulator (AID 1090);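 also: basal condition with compound alone and no growth modifier present; test concentration not given here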; conditions: S. pombe 972 growth, higher = more signal, called active from +8 up or from −8 down
[4] = S. cerevisiae growth modulation with rapamycin, primary screen, strain BY4716, OD600, 96 h (AID 1091); conditions: higher = more signal, called active from +8 up or from −8 down; also: test concentration not given here
[5] = molecular target: Torsin-1A-interacting protein 2 (Homo sapiens) (UniProt Q8NFQ8); test: LULL1 binders on small-molecule microarray, primary screen, cell lysate, human LULL1 lysate, 635/667 nm fluorescence (AID 1092); conditions: hLULL1 lysate binding, 635 nm fluorescence, higher = more signal;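 also: probe is lysate of COS7 cells overexpressing human LULL1; score merges per-feature 667 nm fluorescence with signal-to-noise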
[6] = E. coli growth modulation, two-sided OD650, primary screen, E. coli filamentation project, strain DRC41, 24 h (AID 1093); conditions: OD650, 24 h, higher = more signal, called active from +8 up or from −8 down;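 also: MC1000 strain lacking acrAB efflux and sulA so SOS filamentation is blocked; test concentration not given here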
[7] = small-molecule microarray binders of probe aLefty2, primary screen, biochemical, biotinylated probe, 635/667 nm fluorescence (AID 1094); conditions: higher = more signal;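 also: score merges spot fluorescence near 667 nm with spot signal-to-noise ratio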
[8] = tested on: Noggin (protein binding on small-molecule microarray); test: Noggin binders on small-molecule microarray, primary screen, biochemical, 635/667 nm fluorescence (AID 1095); conditions: 635 nm fluorescence, higher = more signal;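 also: score merges 667 nm feature fluorescence with signal to noise over triplicate slides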
[9] = molecular target: Neurogenic locus notch homolog protein 3 (Homo sapiens) (UniProt Q9UM47); test: NOTCH3 binders on small-molecule microarray, primary screen, biochemical, 635/667 nm fluorescence (AID 1096); conditions: NOTCH3 binding, 635 nm fluorescence, higher = more signal
[10] = small-molecule microarray binders of probe aEGFR, primary screen, biochemical, biotinylated probe, 635/667 nm fluorescence (AID 1097); conditions: higher = more signal;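 also: probe is a biotinylated anti-EGFR antibody binding compounds printed on slides; score combines fluorescence near 667 nm and signal to noise of each spot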

Chain of Torsin-1A-interacting protein 2 (Homo sapiens) (Q8NFQ8 whole entry, looked up): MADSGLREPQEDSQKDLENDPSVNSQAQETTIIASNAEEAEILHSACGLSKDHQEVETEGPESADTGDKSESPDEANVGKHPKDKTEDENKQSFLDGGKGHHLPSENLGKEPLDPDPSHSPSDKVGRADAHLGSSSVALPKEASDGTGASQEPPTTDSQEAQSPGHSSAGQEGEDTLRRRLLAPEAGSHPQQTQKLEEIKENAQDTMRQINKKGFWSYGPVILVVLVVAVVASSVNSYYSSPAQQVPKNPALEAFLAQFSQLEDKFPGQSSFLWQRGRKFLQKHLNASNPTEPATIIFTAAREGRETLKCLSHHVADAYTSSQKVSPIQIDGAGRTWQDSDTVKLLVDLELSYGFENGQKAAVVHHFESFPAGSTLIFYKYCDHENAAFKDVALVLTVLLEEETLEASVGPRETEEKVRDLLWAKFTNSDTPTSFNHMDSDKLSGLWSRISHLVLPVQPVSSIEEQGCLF
Chain of Neurogenic locus notch homolog protein 3 (Homo sapiens) (Q9UM47 whole entry, looked up): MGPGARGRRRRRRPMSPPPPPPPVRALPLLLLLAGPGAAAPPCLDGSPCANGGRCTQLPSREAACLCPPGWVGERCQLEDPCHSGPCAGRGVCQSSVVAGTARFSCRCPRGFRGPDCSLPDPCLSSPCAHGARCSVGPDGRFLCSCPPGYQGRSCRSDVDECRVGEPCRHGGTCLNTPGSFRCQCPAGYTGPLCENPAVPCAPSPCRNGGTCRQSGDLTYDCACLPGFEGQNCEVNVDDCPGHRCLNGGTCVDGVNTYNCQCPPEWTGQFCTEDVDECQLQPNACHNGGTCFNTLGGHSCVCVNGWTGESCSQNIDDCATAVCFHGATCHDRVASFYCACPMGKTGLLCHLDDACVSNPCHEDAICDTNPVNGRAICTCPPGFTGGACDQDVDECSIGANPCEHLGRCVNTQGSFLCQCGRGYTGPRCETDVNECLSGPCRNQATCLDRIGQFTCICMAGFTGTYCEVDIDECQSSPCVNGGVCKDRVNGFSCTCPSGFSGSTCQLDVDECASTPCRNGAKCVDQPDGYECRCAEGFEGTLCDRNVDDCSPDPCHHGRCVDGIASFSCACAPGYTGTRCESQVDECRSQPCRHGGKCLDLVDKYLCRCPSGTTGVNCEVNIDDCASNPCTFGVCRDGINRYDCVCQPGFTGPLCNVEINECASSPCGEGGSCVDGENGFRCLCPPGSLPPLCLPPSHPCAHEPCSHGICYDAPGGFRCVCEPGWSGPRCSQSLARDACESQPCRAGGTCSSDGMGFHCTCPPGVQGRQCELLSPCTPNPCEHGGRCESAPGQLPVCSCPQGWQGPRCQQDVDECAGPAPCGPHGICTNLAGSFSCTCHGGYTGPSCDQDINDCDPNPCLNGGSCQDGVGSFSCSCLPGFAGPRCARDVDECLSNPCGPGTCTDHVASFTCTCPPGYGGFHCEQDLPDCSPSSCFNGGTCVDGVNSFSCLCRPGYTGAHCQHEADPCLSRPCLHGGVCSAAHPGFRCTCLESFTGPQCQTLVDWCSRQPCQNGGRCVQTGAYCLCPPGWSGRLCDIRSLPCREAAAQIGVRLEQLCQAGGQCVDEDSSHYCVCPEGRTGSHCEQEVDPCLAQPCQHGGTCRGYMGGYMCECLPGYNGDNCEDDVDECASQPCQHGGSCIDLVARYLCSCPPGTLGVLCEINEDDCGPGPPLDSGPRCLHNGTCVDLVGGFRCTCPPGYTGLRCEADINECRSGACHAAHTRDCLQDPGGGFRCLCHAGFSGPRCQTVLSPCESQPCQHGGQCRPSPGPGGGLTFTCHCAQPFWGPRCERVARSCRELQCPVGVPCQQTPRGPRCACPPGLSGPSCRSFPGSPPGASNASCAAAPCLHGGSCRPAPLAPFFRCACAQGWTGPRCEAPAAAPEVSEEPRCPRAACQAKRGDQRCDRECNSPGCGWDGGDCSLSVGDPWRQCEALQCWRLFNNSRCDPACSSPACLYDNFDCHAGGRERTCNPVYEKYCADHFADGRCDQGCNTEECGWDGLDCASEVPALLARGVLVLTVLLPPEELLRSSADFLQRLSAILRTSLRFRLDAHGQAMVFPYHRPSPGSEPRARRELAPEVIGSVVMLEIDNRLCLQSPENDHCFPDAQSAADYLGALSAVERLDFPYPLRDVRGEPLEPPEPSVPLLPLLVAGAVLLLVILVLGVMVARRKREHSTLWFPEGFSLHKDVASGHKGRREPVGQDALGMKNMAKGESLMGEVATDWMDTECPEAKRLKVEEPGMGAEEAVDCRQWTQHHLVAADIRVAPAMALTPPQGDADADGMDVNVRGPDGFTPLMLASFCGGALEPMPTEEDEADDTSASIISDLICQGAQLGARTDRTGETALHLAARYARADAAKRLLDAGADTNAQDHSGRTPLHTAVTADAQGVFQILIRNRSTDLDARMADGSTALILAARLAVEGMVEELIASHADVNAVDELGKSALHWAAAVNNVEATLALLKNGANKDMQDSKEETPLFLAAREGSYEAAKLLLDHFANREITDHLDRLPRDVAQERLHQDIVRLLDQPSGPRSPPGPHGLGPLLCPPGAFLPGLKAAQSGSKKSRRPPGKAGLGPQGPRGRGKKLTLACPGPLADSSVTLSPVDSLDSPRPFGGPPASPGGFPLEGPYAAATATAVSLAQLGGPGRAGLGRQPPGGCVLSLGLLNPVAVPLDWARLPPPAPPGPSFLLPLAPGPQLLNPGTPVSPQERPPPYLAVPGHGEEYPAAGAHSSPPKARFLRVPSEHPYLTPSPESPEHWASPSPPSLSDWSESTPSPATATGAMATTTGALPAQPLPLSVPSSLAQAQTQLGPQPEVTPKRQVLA

SMILES | composite z-score [1] | z-score [2] | z-score [3] | z-score [4] | composite z-score [5] | z-score [6] | composite z-score [7] | composite z-score [8] | composite z-score [9] | composite z-score [10]
C=CCOC(=O)[C@H]1[C@@H]2C(=O)O[C@@H](c3ccccc3)[C@@H](c3ccccc3)N2[C@@H](c2ccc(OCCOC(=O)[C@H]3C[C@H]4C(=O)N[C@@H](CCCCN(C)C)C(=O)N4[C@H]3c3cccc(OCCO)c3)cc2)[C@]12C(=O)Nc1ccc(I)cc12 | 1.54 | 1.71 (inactive) | -1.05 (inactive) | 1.71 (inactive) | 2.84 | -1.36 (inactive) | -0.129 | 1.67 | 1.06 | -0.15
O=C(NCCN1CCOCC1)[C@@H]1c2ccccc2C(=O)N(Cc2cc(C(F)(F)F)cc(C(F)(F)F)c2)[C@H]1c1ccc(CO)cc1 | 1.56 | 0.764 (inactive) | -0.091 (inactive) | 0.0371 (inactive) | 2.37 | 0.339 (inactive) | -0.0856 | -0.901 | -0.578 | -0.0744
C=C(C)[C@@H]1CC=C(C(O)C2C=CC3C(=O)NC(=O)C3N2Nc2ccc(Cl)cc2Cl)CC1 (stereo not given in full) | 0.794 | -9.03 (active) | -5.22 (inactive) | 3.45 (inactive) | 2.91 | -2.91 (inactive) | 0.325 | -0.821 | 1.06 | 0.0044
O=C(O)[C@@]1(CCS(=O)(=O)c2ccccc2)N=C(c2ccc(OCCCO)cc2)O[C@H]1c1ccccc1 | 1.07 | -0.326 (inactive) | -5.25 (inactive) | -0.934 (inactive) | 3.46 | 0.712 (inactive) | 0.16 | -0.0519 | -0.0296 | -0.144
COc1ccc(CCNC(=O)[C@@]2(c3ccc([N+](=O)[O-])cc3)CC(=O)N(CC34CC5CC(CC(C5)C3)C4)[C@@H]2c2ccc(CO)cc2I)cc1 | 1.54 | 0.484 (inactive) | 0.369 (inactive) | 6.17 (inactive) | 2.83 | 0.376 (inactive) | -0.387 | 1.52 | 1.1 | -0.151
O=C1C2C=CC(C(O)c3ccc4c(c3)OCO4)N(Nc3ccc([N+](=O)[O-])cc3)C2C(=O)N1c1ccccc1 (stereo not given) | 0.66 | -0.664 (inactive) | 0.484 (inactive) | 1.36 (inactive) | 1.97 | -0.245 (inactive) | -0.222 | -0.0077 | 0.777 | 0.006
O=C1C2C=CC(C(O)COCc3ccccc3)N(Nc3ccc([N+](=O)[O-])cc3)C2C(=O)N1c1ccccc1 (stereo not given) | 1.46 | -0.464 (inactive) | 1.12 (inactive) | 2.16 (inactive) | 2.83 | 0.547 (inactive) | 0.168 | 0.661 | 1.09 | -0.0072
N#Cc1ccc(C(O)C2C=CC3C(=O)N(c4ccccc4)C(=O)C3N2Nc2ccccc2F)cc1 (stereo not given) | 0.713 | -0.413 (inactive) | 0.135 (inactive) | -0.851 (inactive) | 2.93 | 0.246 (inactive) | -0.113 | 0.339 | 0.972 | 0.0262
COC(=O)[C@@]1(Cc2ccc(OC)cc2)[C@H]2c3cc(C(=O)N4CCCC4)n(CCSCCO)c3C[C@H]2CN1C(=O)c1ccccc1 | 0.416 | 0.786 (inactive) | 1.72 (inactive) | 1.25 (inactive) | 3.38 | -0.647 (inactive) | 0.172 | -0.492 | 0.671 | 0.157
COCCCNC(=O)[C@]1(Cc2ccccc2)N=C(c2ccc(OCCCO)cc2)O[C@@H]1c1ccccc1CN=[N+]=[N-] | 1.55 | -2.05 (inactive) | 1.05 (inactive) | 0.842 (inactive) | 3.59 | 1.03 (inactive) | 0.195 | 0.53 | 1.08 | 0.0326
C=CCNC(=O)[C@@H]1[C@H]2C(=O)O[C@H](c3ccccc3)[C@H](c3ccccc3)N2[C@H](c2ccc(OCCO)cc2)[C@@]12C(=O)N(C(=O)OCCOC)c1ccc(C#CCNC(N)=O)cc12 | 1.4 | 2.15 (inactive) | -0.221 (inactive) | 3.97 (inactive) | 1.61 | 1.98 (inactive) | 0.0565 | 0.954 | 1.13 | -0.0069
CC(C)C(=C=CC[C@H](O)c1ccc(CO)o1)CCO | 1.52 | -0.0662 (inactive) | -0.697 (inactive) | -0.536 (inactive) | 1.51 | -0.253 (inactive) | -0.28 | 0.679 | 0.787 | -0.14
COCCOC(=O)N1C(=O)[C@@]2(c3cc(C#CC4(O)CCCCCC4)ccc31)[C@H](C(=O)Nc1nc3ccccc3s1)[C@H]1C(=O)O[C@H](c3ccccc3)[C@H](c3ccccc3)N1[C@@H]2c1ccc(OCCO)cc1 | 1.55 | 2.38 (inactive) | 1.32 (inactive) | 4.01 (inactive) | 1.87 | 0.76 (inactive) | -0.0458 | 1.45 | 1.09 | 0.0064
COC(=O)c1c2oc(c1C(=O)OC)C(=O)N[C@@H](C(C)C)Cn1cc(nn1)C1(CCCCC1)NC(=O)N[C@H](CO)CC2 | 0.523 | -0.301 (inactive) | -0.772 (inactive) | -0.538 (inactive) | 1.41 | 1.29 (inactive) | -0.116 | 1.59 | 0.171 | -0.163
COc1ccc([Si](C)(C)[C@@H]2[C@@H](CC(=O)N3CCC[C@H]3CO)O[C@]3(C(=O)N(Cc4cccc(I)c4)c4ccccc43)[C@H]2C)cc1 | 1.53 | -1.23 (inactive) | 0.0115 (inactive) | 1.14 (inactive) | 0.175 | 0.25 (inactive) | 0.0678 | 1.62 | 1.08 | 0.0807
C=C(C(=O)CC[C@H](OC(C)=O)c1ccccc1OCCO)C(C)C | 0.316 | -25 (active) | -20.2 (active) | -4.35 (inactive) | -0.808 | 0.43 (inactive) | -0.232 | 0.657 | 0.0937 | -0.188
C=C(/C(=C/C[C@H](OC(C)=O)c1ccc(OCCO)cc1)c1cc(C(=O)OC)ccc1OC)C(C)C | 1.55 | 0.71 (inactive) | -0.299 (inactive) | -0.874 (inactive) | 2.79 | 0.806 (inactive) | -0.0616 | 1.39 | 0.51 | -0.0828
COCCOC(=O)N1C(=O)[C@@]2(c3ccccc31)[C@H](c1ccc(OCCO)cc1)N1[C@H](c3ccccc3)[C@H](c3ccccc3)OC(=O)[C@H]1[C@@H]2C(=O)N1CCc2cc(OC)c(OC)cc2C1 | 1.53 | 1.93 (inactive) | 0.856 (inactive) | 4.71 (inactive) | 3.09 | 0.0474 (inactive) | 0.284 | 1.12 | 1.14 | 0.246
[N-]=[N+]=NCc1ccccc1C[C@@]1(C(=O)NCC(O)CO)N=C(c2ccc(OCCCO)cc2)O[C@@H]1c1ccccc1 (stereo not given in full) | 0.303 | -0.213 (inactive) | -0.272 (inactive) | -0.37 (inactive) | 3.21 | 0.627 (inactive) | 0.202 | -0.962 | -1.12 | 0.0061
CCOC(=O)C1=CC[C@@H](c2ccccc2)N(S(=O)(=O)c2ccc(C)cc2)[C@H]1c1ccc(CC)cc1 | 1.27 | 0.891 (inactive) | 1.94 (inactive) | 2.17 (inactive) | 2.02 | -0.315 (inactive) | 0.05 | -0.503 | 0.716 | 0.279
C=CC1c2cc(O)c(OC)cc2CCN1Cc1cccc(OC(F)(F)F)c1 (stereo not given) | 1.22 | -26 (active) | -20.2 (active) | -3.13 (inactive) | 3.88 | 0.148 (inactive) | -0.129 | -0.0799 | -0.344 | -0.125
COc1cc2c(cc1O)C(c1cccs1)N(Cc1cccc(OC(F)(F)F)c1)CC2 (stereo not given) | 1.46 | -2.16 (inactive) | -8.15 (active) | -2.63 (inactive) | 2.1 | -0.878 (inactive) | -0.0785 | -0.648 | 0.108 | -0.139
NC(=O)[C@@H]1[C@H]2C(=O)O[C@H](c3ccccc3)[C@H](c3ccccc3)N2[C@H](c2ccc(OCCO)cc2)[C@@]12C(=O)Nc1ccc(C#CC3=CCCCC3)cc12 | 1.55 | 0.529 (inactive) | 0.544 (inactive) | 2.91 (inactive) | 2.08 | 1.69 (inactive) | 0.0209 | 1.35 | 0.951 | -0.0343
[N-]=[N+]=Nc1ccccc1C[C@]1(C(=O)NCC(O)CO)N=C(c2ccc(OCCCO)cc2)O[C@H]1c1ccccc1 (stereo not given in full) | 0.909 | 1.25 (inactive) | 0.0558 (inactive) | 0.568 (inactive) | 2.2 | 0.291 (inactive) | 0.322 | -0.5 | 0.394 | -0.0826
C[N+](C)(C)CCCC[C@@H]1NC(=O)[C@@H]2C[C@H](C(=O)NCCCCCN)[C@H](c3ccc(O)cc3)N2C1=O | 1.53 | -4.09 (inactive) | -1.1 (inactive) | -0.978 (inactive) | 2.46 | 1.12 (inactive) | 0.79 | 1.01 | 1.09 | 0.239
CCCC[C@H]1C[C@@H]1[C@@H]1N(P(=O)(c2ccccc2)c2ccccc2)C[C@@](O)(c2ccccc2)CC12CC2 | 0.761 | -0.841 (inactive) | -7.02 (inactive) | 32.9 (active) | 3.06 | -0.931 (inactive) | 0.356 | -0.695 | -0.317 | 0.0144
COc1cc2c(cc1O)C=[N+](Cc1cc3c(cc1Br)OCO3)CC2 | 0.168 | 0.213 (inactive) | -9.96 (active) | -0.208 (inactive) | 0.379 | -1.52 (inactive) | -0.0285 | -0.833 | -0.223 | -0.188
CC(C)(C)OC(=O)CC[C@]1(C(N)=O)N=C(c2ccc(OCCCO)cc2)O[C@H]1c1ccccc1 | 0.735 | 0.519 (inactive) | 0.256 (inactive) | 0.793 (inactive) | 3.74 | 0.152 (inactive) | 0.423 | 0.115 | 0.89 | 0.372
